# Results published in PubChem BioAssay AID1159580 (chemical genetic matrix, 2015).
# About 2,000 (36%) of roughly 5,500 compounds were called active. Not shown: some 18% with an inconclusive outcome. The list shows a part of the results. A number with no mark means an inactive call. Rule as the data show it: active = normalized growth mostly below about 0.91 (no sharp cut-off); inconclusive = no clear call, values can overlap the other calls; inactive = mostly above about 0.92.
# Assay: chemical genetic growth profiling, strain panel (AID 1159580);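 also: tested at 20 µM; growth read once vehicle control cultures reached saturation at 30 °C; 1 = growth at the plate median or of vehicle wells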
# Conditions: growth OD
# [1] = S. cerevisiae deletion strains, locus YAL013W, strain DEP1, stronger effect = lower value
# [2] = S. cerevisiae deletion strains, locus YBR229C, strain ROT2, stronger effect = lower value
# [3] = S. cerevisiae deletion strains, locus YDL101C, strain DUN1, stronger effect = lower value
# [4] = S. cerevisiae deletion strains, locus YDL134C, strain PPH21, stronger effect = lower value
# [5] = S. cerevisiae deletion strains, locus YDR150W, strain NUM1, stronger effect = lower value
# [6] = S. cerevisiae deletion strains, locus YEL061C, strain CIN8, stronger effect = lower value
# [7] = S. cerevisiae deletion strains, locus YGR078C, strain PAC10, stronger effect = lower value
# [8] = S. cerevisiae deletion strains, locus YGR229C, strain SMI1, stronger effect = lower value
# [9] = S. cerevisiae deletion strains, locus YHR030C, strain SLT2, stronger effect = lower value
# [10] = S. cerevisiae deletion strains, locus YHR087W, strain rtc3, stronger effect = lower value
# [11] = S. cerevisiae deletion strains, locus YJR043C, strain POL32, stronger effect = lower value
# [12] = S. cerevisiae deletion strains, locus YJR075W, strain HOC1, stronger effect = lower value
# [13] = S. cerevisiae deletion strains, locus YLR039C, strain RIC1, stronger effect = lower value
# [14] = S. cerevisiae deletion strains, locus YLR058C, strain SHM2 (second series), stronger effect = lower value
# [15] = S. cerevisiae deletion strains, locus YLR085C, strain ARP6, stronger effect = lower value
# [16] = S. cerevisiae deletion strains, locus YLR262C, strain YPT6, stronger effect = lower value
# [17] = S. cerevisiae deletion strains, locus YML094W, strain GIM5, stronger effect = lower value
# [18] = S. cerevisiae deletion strains, locus YMR219W, strain ESC1, stronger effect = lower value
# [19] = S. cerevisiae deletion strains, locus YMR263W, strain SAP30, stronger effect = lower value
# [20] = S. cerevisiae deletion strains, locus YNL153C, strain GIM3, stronger effect = lower value
# [21] = S. cerevisiae deletion strains, locus YNL298W, strain CLA4 (second series), stronger effect = lower value
# [22] = S. cerevisiae deletion strains, locus YNL322C, strain KRE1, stronger effect = lower value
# [23] = S. cerevisiae deletion strains, locus YNR030W, strain Alg12, stronger effect = lower value
# [24] = S. cerevisiae deletion strains, locus YPL055C, strain LGE1, stronger effect = lower value
# [25] = S. cerevisiae deletion strains, locus YPL241C, strain CIN2, stronger effect = lower value
# [26] = S. cerevisiae deletion strains, locus YPR135W, strain CTF4, stronger effect = lower value
# [27] = S. cerevisiae deletion strains, locus YMR307W, strain GAS1, stronger effect = lower value
smiles,measurement,setting,value
c1ccc(CN2CCC(n3nnc4cccnc43)CC2)cc1,normalized growth,[1],0.995
same,normalized growth,[2],1.01
same,normalized growth,"S. cerevisiae deletion strains, locus YCL061C, strain MRC1, stronger effect = lower value",1.02
same,normalized growth,[3],0.987
same,normalized growth,[4],0.993
same,normalized growth,[5],0.997
same,normalized growth,[6],1.01
same,normalized growth,[7],1.01
same,normalized growth,[8],0.997
same,normalized growth,[9],0.995
same,normalized growth,[10],1.01
same,normalized growth,[11],1.01
same,normalized growth,[12],1
same,normalized growth,[13],1
same,normalized growth,[14],1.04
same,normalized growth,[15],0.995
same,normalized growth,[16],0.957
same,normalized growth,[17],0.984
same,normalized growth,[18],1
same,normalized growth,[19],1.01
same,normalized growth,[20],1.01
same,normalized growth,[21],0.965
same,normalized growth,[22],0.996
same,normalized growth,[23],1.01
same,normalized growth,[24],1.03
same,normalized growth,[25],0.983
same,normalized growth,[26],1.01
Clc1ccc(CN2CCN(c3cccc4[nH]ccc34)CC2)cc1Cl,normalized growth,"S. cerevisiae deletion strains, locus YAR019C, strain CDC15, stronger effect = lower value",0.997
same,normalized growth,"S. cerevisiae deletion strains, locus YBL105C, strain PKC1, stronger effect = lower value",0.993
same,normalized growth,"S. cerevisiae deletion strains, locus YBR135W, strain CKS1, stronger effect = lower value",0.995
same,normalized growth,"S. cerevisiae deletion strains, locus YBR136W, strain MEC1, stronger effect = lower value",0.994
same,normalized growth,"S. cerevisiae deletion strains, locus YBR160W, strain CDC28, stronger effect = lower value",0.986
same,normalized growth,"S. cerevisiae deletion strains, locus YDL017W, strain CDC7, stronger effect = lower value",0.994
same,normalized growth,"S. cerevisiae deletion strains, locus YDL028C, strain MPS1, stronger effect = lower value",0.999
same,normalized growth,[3],0.988
same,normalized growth,"S. cerevisiae deletion strains, locus YDL108W, strain KIN28, stronger effect = lower value",0.983
same,normalized growth,"S. cerevisiae deletion strains, locus YDL132W, strain cdc53, stronger effect = lower value",0.993
same,normalized growth,"S. cerevisiae deletion strains, locus YDL214C, strain PRR2, stronger effect = lower value",0.962
same,normalized growth,"S. cerevisiae deletion strains, locus YDR052C, strain DBF4, stronger effect = lower value",0.996
same,normalized growth,"S. cerevisiae deletion strains, locus YDR054C, strain cdc34, stronger effect = lower value",0.993
same,normalized growth,"S. cerevisiae deletion strains, locus YDR226W, strain ADK1, stronger effect = lower value",0.984
same,normalized growth,"S. cerevisiae deletion strains, locus YDR477W, strain SNF1, stronger effect = lower value",0.972
same,normalized growth,"S. cerevisiae deletion strains, locus YER123W, strain YCK3, stronger effect = lower value",0.917
same,normalized growth,"S. cerevisiae deletion strains, locus YER133W, strain GLC7, stronger effect = lower value",0.977
same,normalized growth,"S. cerevisiae deletion strains, locus YFL009W, strain cdc4, stronger effect = lower value",0.986
same,normalized growth,"S. cerevisiae deletion strains, locus YFL029C, strain CAK1, stronger effect = lower value",0.994
same,normalized growth,"S. cerevisiae deletion strains, locus YFR003C, strain YPI1, stronger effect = lower value",0.992
same,normalized growth,"S. cerevisiae deletion strains, locus YFR019W, strain FAB1, stronger effect = lower value",0.971
same,normalized growth,"S. cerevisiae deletion strains, locus YFR028C, strain CDC14, stronger effect = lower value",0.991
same,normalized growth,"S. cerevisiae deletion strains, locus YGR040W, strain KSS1, stronger effect = lower value",0.962
same,normalized growth,"S. cerevisiae deletion strains, locus YGR052W, strain FMP48, stronger effect = lower value",1.1
same,normalized growth,"S. cerevisiae deletion strains, locus YGR092W, strain DBF2, stronger effect = lower value",0.942
same,normalized growth,[9],1.16 [resistant] (active)
same,normalized growth,"S. cerevisiae deletion strains, locus YHR079C, strain IRE1, stronger effect = lower value",1.11
same,normalized growth,"S. cerevisiae deletion strains, locus YHR082C, strain KSP1, stronger effect = lower value",1.09
same,normalized growth,"S. cerevisiae deletion strains, locus YHR205W, strain SCH9, stronger effect = lower value",0.974
same,normalized growth,"S. cerevisiae deletion strains, locus YIL147C, strain SLN1, stronger effect = lower value",0.992
same,normalized growth,"S. cerevisiae deletion strains, locus YJL095W, strain BCK1, stronger effect = lower value",1.1
same,normalized growth,"S. cerevisiae deletion strains, locus YJL128C, strain PBS2, stronger effect = lower value",0.946
same,normalized growth,"S. cerevisiae deletion strains, locus YJL157C, strain FAR1, stronger effect = lower value",0.968
same,normalized growth,"S. cerevisiae deletion strains, locus YJR016C, strain ILV3, stronger effect = lower value",0.993
same,normalized growth,"S. cerevisiae deletion strains, locus YJR066W, strain TOR1 (second series), stronger effect = lower value",0.958
same,normalized growth,"S. cerevisiae deletion strains, locus YJR066W, strain TOR1, stronger effect = lower value",1.13
same,normalized growth,"S. cerevisiae deletion strains, locus YKL048C, strain ELM1, stronger effect = lower value",0.988
same,normalized growth,"S. cerevisiae deletion strains, locus YKL067W, strain YNK1, stronger effect = lower value",0.982
same,normalized growth,"S. cerevisiae deletion strains, locus YKL101W, strain HSL1, stronger effect = lower value",0.968
same,normalized growth,"S. cerevisiae deletion strains, locus YKL193C, strain SDS22, stronger effect = lower value",0.992
same,normalized growth,"S. cerevisiae deletion strains, locus YKL203C, strain TOR2, stronger effect = lower value",1.04
same,normalized growth,"S. cerevisiae deletion strains, locus YLR113W, strain HOG1, stronger effect = lower value",1.07
same,normalized growth,"S. cerevisiae deletion strains, locus YLR133W, strain CKI1, stronger effect = lower value",0.977
same,normalized growth,"S. cerevisiae deletion strains, locus YLR403W, strain SFP1, stronger effect = lower value",0.965
same,normalized growth,"S. cerevisiae deletion strains, locus YML070W, strain DAK1, stronger effect = lower value",0.964
same,normalized growth,"S. cerevisiae deletion strains, locus YMR001C, strain CDC5, stronger effect = lower value",0.993
same,normalized growth,"S. cerevisiae deletion strains, locus YMR205C, strain PFK2 (second series), stronger effect = lower value",0.976
same,normalized growth,"S. cerevisiae deletion strains, locus YMR277W, strain FCP1, stronger effect = lower value",1
same,normalized growth,"S. cerevisiae deletion strains, locus YNL006W, strain LST8, stronger effect = lower value",0.999
same,normalized growth,"S. cerevisiae deletion strains, locus YNL020C, strain ARK1, stronger effect = lower value",0.981
same,normalized growth,"S. cerevisiae deletion strains, locus YNL161W, strain CBK1, stronger effect = lower value",0.998
same,normalized growth,"S. cerevisiae deletion strains, locus YNL183C, strain NPR1, stronger effect = lower value",1.11
same,normalized growth,"S. cerevisiae deletion strains, locus YNL207W, strain RIO2, stronger effect = lower value",0.993
same,normalized growth,"S. cerevisiae deletion strains, locus YNL222W, strain SSU72, stronger effect = lower value",0.992
same,normalized growth,"S. cerevisiae deletion strains, locus YNL307C, strain MCK1 (second series), stronger effect = lower value",0.995
same,normalized growth,"S. cerevisiae deletion strains, locus YOL078W, strain AVO1, stronger effect = lower value",0.996
same,normalized growth,"S. cerevisiae deletion strains, locus YOL136C, strain PFK27, stronger effect = lower value",0.974
same,normalized growth,"S. cerevisiae deletion strains, locus YOR061W, strain CKA2, stronger effect = lower value",0.955
same,normalized growth,"S. cerevisiae deletion strains, locus YOR119C, strain RIO1, stronger effect = lower value",1.03
same,normalized growth,"S. cerevisiae deletion strains, locus YOR231W, strain MKK1, stronger effect = lower value",1.08
same,normalized growth,"S. cerevisiae deletion strains, locus YOR329C, strain SCD5, stronger effect = lower value",0.999
same,normalized growth,"S. cerevisiae deletion strains, locus YPL031C, strain PHO85, stronger effect = lower value",0.977
same,normalized growth,"S. cerevisiae deletion strains, locus YPL153C, strain RAD53, stronger effect = lower value",0.97
same,normalized growth,"S. cerevisiae deletion strains, locus YPL204W, strain HRR25, stronger effect = lower value",0.979
same,normalized growth,"S. cerevisiae deletion strains, locus YPL209C, strain IPL1, stronger effect = lower value",0.997
same,normalized growth,"S. cerevisiae deletion strains, locus YPL256C, strain CLN2, stronger effect = lower value",1.07
same,normalized growth,"S. cerevisiae deletion strains, locus YPR025C, strain CCL1, stronger effect = lower value",0.995
same,normalized growth,"S. cerevisiae deletion strains, locus YPR106W, strain ISR1, stronger effect = lower value",0.99
same,normalized growth,"S. cerevisiae deletion strains, locus YPR111W, strain DBF20, stronger effect = lower value",0.992
same,normalized growth,"S. cerevisiae deletion strains, strain NNK1, stronger effect = lower value",0.993
same,normalized growth,"S. cerevisiae deletion strains, strain TSCII, stronger effect = lower value",1
CC1(C)CCC=[N+]1[O-],normalized growth,[1],1
same,normalized growth,"S. cerevisiae deletion strains, locus YAL040C, strain CLN3, stronger effect = lower value",1.04
same,normalized growth,"S. cerevisiae deletion strains, locus YCL061C, strain MRC1 (second series), stronger effect = lower value",1.01
same,normalized growth,[5],1
same,normalized growth,"S. cerevisiae deletion strains, locus YDR363W, strain ESC2, stronger effect = lower value",1.02
same,normalized growth,"S. cerevisiae deletion strains, locus YER002W, strain NOP16, stronger effect = lower value",0.98
same,normalized growth,[8],1.05
same,normalized growth,[12],1.03
same,normalized growth,[19],1
same,normalized growth,[27],1.01
same,normalized growth,"S. cerevisiae deletion strains, locus YNL175C, strain NOP13, stronger effect = lower value",0.993
same,normalized growth,"S. cerevisiae deletion strains, locus YNL197C, strain WHI3, stronger effect = lower value",1.01
same,normalized growth,"S. cerevisiae deletion strains, locus YNL224C, strain SQS1, stronger effect = lower value",1
same,normalized growth,[22],1.01
same,normalized growth,"S. cerevisiae deletion strains, locus YOR083W, strain WHI5 (second series), stronger effect = lower value",1.03
same,normalized growth,[25],1
CCOC(=O)CSc1nc2cc(C(F)(F)F)cnc2n1C,normalized growth,[1],0.984
same,normalized growth,[2],0.98
same,normalized growth,[3],1.01
same,normalized growth,[4],0.975
same,normalized growth,[5],0.99
same,normalized growth,[6],0.993
same,normalized growth,[7],0.983
same,normalized growth,[8],1.01
same,normalized growth,[9],0.909
same,normalized growth,[10],0.96
same,normalized growth,[11],0.988
same,normalized growth,[12],0.997
same,normalized growth,"S. cerevisiae deletion strains, locus YKL190W, strain CNB1, stronger effect = lower value",1.01
same,normalized growth,[13],1.05
same,normalized growth,[14],0.985
same,normalized growth,[15],1.04
same,normalized growth,[16],1.03
same,normalized growth,[17],0.952
same,normalized growth,[18],0.989
same,normalized growth,[19],0.99
same,normalized growth,[27],1.19
same,normalized growth,[20],1
same,normalized growth,[21],0.961
same,normalized growth,[22],0.982
same,normalized growth,[23],0.988
same,normalized growth,"S. cerevisiae deletion strains, locus YOL006C, strain TOP1, stronger effect = lower value",0.942
same,normalized growth,[24],0.981
same,normalized growth,[25],1.07
same,normalized growth,[26],0.912
COC(OC)c1cc(=O)[nH]c(=S)[nH]1,normalized growth,[1],1.01
same,normalized growth,[2],1.02
same,normalized growth,[3],1
same,normalized growth,[4],1.02
same,normalized growth,[5],0.918
same,normalized growth,[6],1.04
same,normalized growth,[7],1.03
same,normalized growth,[9],1.06
same,normalized growth,[10],1.01
same,normalized growth,"S. cerevisiae deletion strains, locus YJL187C, strain SWE1, stronger effect = lower value",1.02
same,normalized growth,[11],1.01
same,normalized growth,[12],1.01
same,normalized growth,[13],1.07
same,normalized growth,[14],1.01
same,normalized growth,[15],1.11
same,normalized growth,[16],1.03
same,normalized growth,[17],1.02
same,normalized growth,[18],1.01
same,normalized growth,[19],1.03
same,normalized growth,[27],1.12
same,normalized growth,[20],1.01
same,normalized growth,[21],1.08
same,normalized growth,[22],1.01
same,normalized growth,[23],1.02
same,normalized growth,[24],0.935
same,normalized growth,[25],0.913
same,normalized growth,[26],1.03
same,normalized growth,"S. cerevisiae strains, strain wild type, stronger effect = lower value",1.01
